Among the test systems are HT29 colon; SNB-75 CNS; SNB-19 CNS; U251 CNS; SK-MEL-5 melanoma; LOX IMVI melanoma; SK-MEL-28 melanoma; SK-MEL-2 melanoma; EKVX NSCLC; SN12C renal; UO-31 renal; TK-10 renal; ACHN renal; CAKI-1 renal; A498 renal; CCRF-CEM leukemia; MOLT-4 leukemia; PC-3 prostate; UACC-62 melanoma.
Test in all cases: NCI-60 one-dose screen, 48 h (100 = growth as untreated, 0 = no growth, -100 = all killed)
Details in all cases: 10 µM unless noted

Compounds without any hit were thinned out: in the full panel of roughly 83,000, 20% have a hit.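 Plates (96-well) were seeded with cells, treated with compound at one concentration, and incubated for 48 hours before percent growth was determined.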 Values without a mark were called inactive. Active and inactive are the calls of the source. How the source made its calls: active means growth percent below 10; inactive means the rest.

With `CCN(CC)CCNc1nc2ccccc2c2c(=O)c3cc(Cl)ccc3sc12`, the growth was 18.3% with HT29 colon; 29.6% in the assay with SNB-75 CNS; 69.5% in the assay on SNB-19 CNS; 39.7% with U251 CNS; 74.4% in the assay with SK-MEL-5 melanoma; -58.8% (active) with LOX IMVI melanoma. Also, the growth in the assay on SK-MEL-28 melanoma is 98.1%; in the assay with SK-MEL-2 melanoma it was 89%; with EKVX NSCLC, 74.9%; in the assay with SN12C renal it was 66.7%; in the assay with UO-31 renal, 43.7%; in the assay on TK-10 renal, 80.1%. Also, the growth with ACHN renal is 47.6%; in the assay with CAKI-1 renal, 22.6%; in the assay on A498 renal, -7.91% (active); in the assay with CCRF-CEM leukemia it was 7.05% (active); with MOLT-4 leukemia it was 25.1%.

As for `CC1=C(SCCC(=O)OC(C[Se]C2=C(C)C(=O)c3ccccc3C2=O)C(=O)NC(C)(C)C)C(=O)c2ccccc2C1=O` (stereo not given), the growth with HT29 colon was -5.09% (active); with SNB-75 CNS it was -95.9% (active); in the assay on SNB-19 CNS it was -92.6% (active); with U251 CNS it was -69% (active); in the assay with PC-3 prostate, -64% (active); with SK-MEL-5 melanoma it was -99.4% (active). For the same molecule, the growth with UACC-62 melanoma is -91.2% (active); in the assay on SK-MEL-28 melanoma, -96% (active); in the assay on SK-MEL-2 melanoma, 2.5% (active); in the assay with EKVX NSCLC, -71.2% (active); with SN12C renal, -64.4% (active); with UO-31 renal, -41.2% (active). In addition, the growth with TK-10 renal was -94.3% (active); in the assay on ACHN renal, -78.3% (active); with CAKI-1 renal it was -56.4% (active); in the assay on A498 renal, -40.6% (active); with CCRF-CEM leukemia, -23% (active); with MOLT-4 leukemia it was 13.1%.

As to `CS(=O)(=O)Nc1cc(-c2ccc3ncnc(Nc4cccc(Cl)c4F)c3c2)cnc1Cl`, the growth was 47.6% in the assay with HT29 colon; 9.28% (active) in the assay on SNB-75 CNS; 46.4% in the assay on SNB-19 CNS; 33.6% in the assay with U251 CNS; 41.4% with PC-3 prostate; 24.7% in the assay with SK-MEL-5 melanoma. Moreover, the growth with LOX IMVI melanoma was 4.21% (active); with SK-MEL-28 melanoma, 24.6%; in the assay with SK-MEL-2 melanoma, 28.4%; with EKVX NSCLC, 44.7%; with SN12C renal, 37.4%; in the assay with UO-31 renal, 28.8%. The growth with TK-10 renal was 34.8%; with ACHN renal, 66.5%; with CAKI-1 renal, 19.8%; in the assay with A498 renal it was -32.5% (active); with CCRF-CEM leukemia, 30.4%; in the assay on MOLT-4 leukemia, 27.3%.

For `O=c1c2cccc(Cl)c2sc2c(NCCCNCCO)nc3ccccc3c12`, the growth with HT29 colon is -51.7% (active); in the assay with SNB-75 CNS, 51.9%; in the assay with SNB-19 CNS it was 45.7%; in the assay on U251 CNS, 10.8%; in the assay on PC-3 prostate it was 41.8%; in the assay with UACC-62 melanoma it was 66.2%. The growth with LOX IMVI melanoma is -93.1% (active); in the assay on SK-MEL-28 melanoma, 72.1%; in the assay on SK-MEL-2 melanoma it was 104%; in the assay on EKVX NSCLC it was 53.9%; in the assay on SN12C renal, 39.1%; with UO-31 renal, 12.5%. Besides, the growth was 39.1% with TK-10 renal; 10.3% with ACHN renal; -46.9% (active) in the assay on CAKI-1 renal; 10.8% in the assay on A498 renal; -14.6% (active) in the assay with CCRF-CEM leukemia; -40.3% (active) in the assay on MOLT-4 leukemia.

Take `NCCOc1ncccc1/C=C1\C2C=CC=CC2C2C=CC(F)=CC12` (stereo not given): the growth is 14.4% with HT29 colon; 40.3% in the assay on SNB-75 CNS; 16% in the assay on SNB-19 CNS; 10.8% in the assay with U251 CNS; 33.9% in the assay with PC-3 prostate; 21.7% in the assay with SK-MEL-5 melanoma. In addition, the growth in the assay with UACC-62 melanoma is 31.5%; in the assay with LOX IMVI melanoma, -22.5% (active); in the assay on SK-MEL-28 melanoma, 64.3%; in the assay with SK-MEL-2 melanoma, 113%; with EKVX NSCLC, 43.9%; in the assay with SN12C renal it was -3.7% (active). Besides, the growth in the assay with UO-31 renal was -0.645% (active); in the assay with TK-10 renal, 41.7%; in the assay with ACHN renal, -34% (active); in the assay on CAKI-1 renal, 25%; with A498 renal, 17.2%; in the assay on CCRF-CEM leukemia it was 3.62% (active). The growth in the assay with MOLT-4 leukemia is 0.118% (active).

For the molecule `O=C(N=c1oc2ccccc2cc1-c1cc2ccccc2[nH]1)Nc1ccc(Cl)cc1`, the growth in the assay on HT29 colon was 99.8%; in the assay on SNB-75 CNS it was 78.3%; with SNB-19 CNS it was 97.3%; with U251 CNS, 104%; in the assay on PC-3 prostate, 86.8%; with SK-MEL-5 melanoma it was 99.6%. The growth in the assay with UACC-62 melanoma was 83%; in the assay with LOX IMVI melanoma it was 94.2%; with SK-MEL-28 melanoma, 100%; in the assay on SK-MEL-2 melanoma, 113%; in the assay with EKVX NSCLC, 88.1%; in the assay on SN12C renal it was 92.6%. Also, the growth was 61.2% in the assay on UO-31 renal; 151% with TK-10 renal; 91.3% with ACHN renal; 72.2% in the assay with CAKI-1 renal; 121% in the assay on A498 renal; 109% in the assay on CCRF-CEM leukemia. In the assay on MOLT-4 leukemia, the growth is 95.8%.

`O=C(S)CNC(=O)c1ccccc1`: the growth in the assay with HT29 colon was 99.5%; in the assay on SNB-75 CNS it was 96.3%; in the assay with SNB-19 CNS, 94.9%; in the assay on U251 CNS, 95.3%; with PC-3 prostate, 91.2%; in the assay on SK-MEL-5 melanoma it was 99.7%. The growth in the assay on UACC-62 melanoma is 106%; with LOX IMVI melanoma, 98.2%; in the assay with SK-MEL-28 melanoma, 104%; in the assay on SK-MEL-2 melanoma, 101%; with EKVX NSCLC, 95.8%; in the assay with SN12C renal, 95.6%. For the same molecule, the growth in the assay with TK-10 renal is 91.6%; in the assay on ACHN renal it was 103%; in the assay on CAKI-1 renal, 90.7%; in the assay with A498 renal, 83.5%; in the assay with CCRF-CEM leukemia it was 89.9%; in the assay on MOLT-4 leukemia, 87.7%.

On to `COc1cc(C2CC(c3cccc(Br)c3)=NN2C(C)=O)cc(OC)c1OC` (stereo not given), for which the growth is 13.8% in the assay with HT29 colon; 40.8% in the assay on SNB-19 CNS; 12.2% in the assay on U251 CNS; 37.1% with PC-3 prostate; 23% in the assay with SK-MEL-5 melanoma; 14.8% in the assay on UACC-62 melanoma. Moreover, the growth with LOX IMVI melanoma is 50.1%; in the assay with SK-MEL-28 melanoma it was 70.2%; in the assay with SK-MEL-2 melanoma, 59.1%; in the assay with EKVX NSCLC, 52.7%; with SN12C renal, 41.8%; with UO-31 renal it was -27.7% (active). The growth with TK-10 renal is 48.4%; in the assay with ACHN renal, 39.8%; with CAKI-1 renal, 39.1%; in the assay with A498 renal, 19.1%; in the assay with CCRF-CEM leukemia it was 14.9%; in the assay with MOLT-4 leukemia, 19%.
